60 compounds from PubChem BioAssay AID485317 (Broad Institute, 2010) can be followed below.

Out of some 290,000 compounds screened, about 11,000 (3.8%) were called active. This is one part of a sample in which actives are shown more often than they occur.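 Rule for the calls: active = mean replicate inhibition above about 79%, with every replicate also reaching it (limit read from the data); inconclusive = only one of the two criteria met; inactive = mean below limit and not every replicate reaching it.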

For this experiment, the target named is FAD-linked sulfhydryl oxidase ALR (Homo sapiens) (UniProt P55789). In words: inhibitors of human ALR sulfhydryl oxidase, primary screen, biochemical, H2O2 detection, HRP-luminol luminescence, single point (AID 485317). Particulars: purified ALR, DTT oxidation, hits give high values, concentration not given here.
Chain of FAD-linked sulfhydryl oxidase ALR (Homo sapiens) (P55789 whole entry, looked up): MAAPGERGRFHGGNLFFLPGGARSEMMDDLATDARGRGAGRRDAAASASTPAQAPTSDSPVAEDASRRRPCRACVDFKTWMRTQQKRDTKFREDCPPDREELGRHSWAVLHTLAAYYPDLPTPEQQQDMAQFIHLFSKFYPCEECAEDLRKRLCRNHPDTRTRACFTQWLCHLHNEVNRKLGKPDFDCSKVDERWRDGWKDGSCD
Broadly, the inhibition is the drop in the measured response relative to a control, in per cent. Consider `CC(=O)NC(=O)NC(C)Cc1ccccc1` (stereo not given), for which the inhibition is 99.2% (active). Turning to `CN1CCc2cc3c(cc2[C@H]1[C@@H]1OC(=O)c2c1ccc1c2OCO1)OCO3`, the inhibition was -8.76% (inactive).

Take `COc1ccc(CN2C(=O)NC(=O)/C(=C\c3ccc(OC)c(OC)c3OC)C2=O)cc1`: the inhibition was 20% (inactive). As for `COC(=O)C1=C(c2cc3ccccc3s2)C[C@@H]2CC[C@H]1N2C(=O)NCc1cccc2ccccc12`, the figure is -1.91% (inactive); as for `Cc1ccnc(-n2c(C)cc(/C=C3\C(=O)NC(=S)N(C)C3=O)c2C)c1`, 97.1% (active); as for `Cc1ccc(-c2cc(C(=O)N3CCC4(CC3)OCCO4)no2)cc1`, 7.33% (inactive). Then `COc1cccc(N2C(=O)NC(=O)/C(=C\c3cn(C)c4ccccc34)C2=O)c1`, with -2.44% (inactive); and `COC(=O)C1=C(c2ccc(F)cc2OCc2ccccc2)C[C@@H]2CC[C@H]1N2C(=O)NCc1ccc2[nH]ccc2c1`, with 5.75% (inactive). On to `Cc1cc(C=C2C(=O)NC(=O)NC2=O)c(C)n1-c1ccncc1`, for which the inhibition is 20.8% (inactive). For the compound `C/C(=N/O)c1ccc2ccc3ccccc3c2c1`, the inhibition is 99.1% (active).

Turning to `COC(=O)C1=C(c2ccccc2)C[C@@H]2CC[C@H]1N2C(=O)N1CCCCC1`, the inhibition was -3.97% (inactive). Regarding `CCN1CCN(c2nc3c(c(=O)[nH]2)CCC3)CC1`, the inhibition is 2.56% (inactive). For `COC(=O)C1=C(c2ccc(-c3ccccc3)c(F)c2)C[C@@H]2CC[C@H]1N2C(=O)NCc1ccc(F)cc1`, the inhibition was -0.106% (inactive). On to `O=C(CCC(=O)N1C[C@H]2C[C@@H](C1)c1cccc(=O)n1C2)NCc1ccccc1C(F)(F)F`, for which the inhibition was -3.58% (inactive). Regarding `Cc1cccc2c(CCN)c[nH]c12`, the inhibition is -8.02% (inactive). In the case of `O=[N+]([O-])c1cnc2ccc3ccccc3c2c1`, the inhibition was -42.1% (inactive). Turning to `CC(Cc1ccccc1)NCCC(c1ccccc1)c1ccccc1` (stereo not given), the inhibition was -11.9% (inactive). `CCC(=O)c1ccc(OCC(=O)N2CCN(CC(=O)Nc3ccc(C)cc3)CC2)cc1`: the inhibition is -2.33% (inactive). As for `COc1ccc(CNCCc2c[nH]c3ccccc23)cc1OC`, the inhibition is 4.28% (inactive). For the compound `C/C(CCc1c[nH]c2ccccc12)=N\O`, the inhibition is 98.1% (active). As for `Cc1cc(/C=C2/C(=O)NC(=O)N(Cc3ccco3)C2=O)c(C)n1-c1ccc(C(=O)O)cc1`, the inhibition was 97.6% (active). Then `COC(=O)C1=C(c2cccc(OCc3ccccc3)c2)C[C@@H]2CC[C@H]1N2C(=O)NCc1ccc(Br)cc1`, with -3.06% (inactive); and `O=c1c2ccccc2nc(/C=C/c2ccco2)n1-c1ccccc1O`, with 47.2% (inactive). For `O=C(O)CCn1cc(C=C2C(=O)NC(=S)NC2=O)c(-c2cccc(Br)c2)n1`, the inhibition is 99.4% (active).

In the case of `Cc1ccccc1NC(=O)COC(=O)c1cc(C)n(C2CC2)c1C`, the inhibition was 5.99% (inactive). On to `O=c1[nH]c(O)c(C=Nc2cc(F)cc(F)c2)c(=O)[nH]1`, for which the inhibition is -1.04% (inactive).

Take `COC(=O)C1=C(c2ccc(Cl)c(C(F)(F)F)c2)C[C@@H]2CC[C@H]1N2C(=O)NC(C)C`: the inhibition is 0.07% (inactive). As for `COc1ccc2c(c1)[C@]13CCCCC1C(C2)N(C)CC3` (stereo not given in full), the figure is -0.421% (inactive); as for `COc1ccc(-c2nc(CS(=O)CC(=O)N3CCC4(CC3)OCCO4)c(C)o2)cc1` (stereo not given), 98.9% (active); as for `COC(=O)C1=C(c2ccc(F)cc2OCc2ccccc2)C[C@@H]2CC[C@H]1N2C(=O)NCc1ccc(C(C)(C)C)cc1`, -8.86% (inactive). Then `Cc1ccc(-n2c(C)cc(/C=C3\C(=O)NC(=O)N(C)C3=O)c2C)cc1C`, with -26% (inactive); and `CN(C)c1nc(N(C)C)nc(N(C#N)CCCl)n1`, with 96.2% (active); and `COC(=O)C1=C(c2ccc(F)cc2OCc2ccccc2)C[C@@H]2CC[C@H]1N2C(=O)NCc1ccc(OC)c(OC)c1`, with -0.52% (inactive). For `COC(=O)C1=C(c2cc3ccccc3s2)C[C@@H]2CC[C@H]1N2C(=O)NC(C)C`, the inhibition was 16.9% (inactive).

For the compound `COC(=O)C1=C(c2ccc(F)cc2OCc2ccccc2)C[C@@H]2CC[C@H]1N2C(=O)NCc1ccc(Cl)cc1`, the inhibition is 0.0344% (inactive).

Turning to `c1ccc(CCN2CCC3(CC2)OCCO3)cc1`, the inhibition was 0.745% (inactive).

Take `C[C@]12CCC3C(CC[C@H]4C[C@@H](O)CC[C@]34C)C1CC[C@@H]2O` (stereo not given in full): the inhibition was -1.96% (inactive).

As for `O=C(Cc1ccccc1[N+](=O)[O-])N1CCN(Cc2ccc3c(c2)OCO3)CC1`, the inhibition was -25.4% (inactive).

Take `COc1ccc(N2C(=O)/C(=C/c3ccco3)C(=O)NC2=S)cc1`: the inhibition is 97.9% (active). Take `COC(=O)C1=C(c2ccc(C(C)=O)cc2)C[C@@H]2CC[C@H]1N2C(=O)NCCNC(C)=O`: the inhibition is 4.07% (inactive). Turning to `COC(=O)C1=C(c2c(C)noc2C)C[C@@H]2CC[C@H]1N2C(=O)NCc1ccc2c(c1)OCO2`, the inhibition was -6.31% (inactive). Take `c1cncc(CNCCc2c[nH]c3ccccc23)c1`: the inhibition was 10% (inactive). In the case of `COc1ccc(NC(=O)N2CCC3(CC2)OCCO3)c(OC)c1`, the inhibition was -26.4% (inactive).

Take `C[C@]12CCC3C(CC[C@H]4C[C@@H](O)CC[C@]34C)C1C[C@@H](O)[C@H]2O` (stereo not given in full): the inhibition was 2.15% (inactive). Then `COC(=O)C1=C(c2cccc(OCc3ccccc3)c2)C[C@@H]2CC[C@H]1N2C(=O)NNCc1ccccc1`, with -3.1% (inactive). `COC(=O)C1=C(c2ccc3ccccc3c2)C[C@@H]2CC[C@H]1N2C(=O)NCCO`: the inhibition is -28.8% (inactive).

`NCCc1c[nH]c2ccc(O)cc12`: the inhibition was 95.8% (active). For the compound `Fc1ccc(N2CCN(Cc3ccc4c(c3)OCO4)CC2)cc1`, the inhibition was 76.3% (active). As for `COC(=O)C1=C(c2cc3ccccc3o2)C[C@@H]2CC[C@H]1N2C(=O)NC1CCCCC1`, the figure is 0.528% (inactive). As for `Oc1cc2c(cc1CN1CCN(c3ccccc3)CC1)OCO2`, the figure is 60.4% (inactive); as for `COC(=O)C1=C(c2ccccc2OCc2ccccc2)C[C@@H]2CC[C@H]1N2C(=O)NCc1ccc(OC)cc1`, -2.59% (inactive).

Turning to `COC(=O)C1=C(c2ccc(F)cc2F)C[C@@H]2CC[C@H]1N2C(=O)NC1CC1`, the inhibition was -1.47% (inactive). Take `COC(=O)C1=C(c2ccc(Cl)c(C(F)(F)F)c2)C[C@@H]2CC[C@H]1N2C(=O)NC1CC1`: the inhibition was -18.1% (inactive).

Consider `C[C@]12CC[C@H](O)CC1=C([N+](=O)[O-])CC1C2CC[C@@]2(C)C1CC[C@@H]2O` (stereo not given in full), for which the inhibition is 1.78% (inactive). With `CC(=O)c1ccc(OC(NC(=O)Cc2ccccc2)C(Cl)(Cl)Cl)cc1` (stereo not given), the inhibition was 5.09% (inactive). As for `O=C1NC(=O)N(Cc2ccco2)C(=O)/C1=C\c1ccc(-c2ccc(F)cc2)o1`, the inhibition is 13.9% (inactive).

`C=CC12CN(C)[C@@H]3C4CO[C@H](C[C@H]41)[C@]1(C(=O)Nc4ccccc41)[C@@H]32` (stereo not given in full): the inhibition was -7.63% (inactive). For `Cc1c(C(=O)O)cccc1-n1c(C)cc(/C=C2\C(=O)NC(=O)N(c3ccc4c(c3)OCO4)C2=O)c1C`, the inhibition was 12.1% (inactive). For the compound `CN1CCN(/N=C/c2c[nH]c3ccccc23)CC1`, the inhibition is 79.3% (active). For `CNCC(O)c1cc(F)c(OCc2ccccc2)c(OCc2ccccc2)c1F` (stereo not given), the inhibition was -16.5% (inactive).
